The nature of test [1]: qHTS assay to identify small molecule agonists of the vitamin D receptor (VDR) signaling pathway - cell viability counter screen (AID 743224). Further: series mostly up to about 63 µM; nearly all actives have a fitted effect of over 50% in size. The essentials: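 VDR-bla cells were preincubated 4 h at 37C/5% CO2, then exposed to compounds for 16 h. After the 2 h room-temperature bla FRET read, CellTiter-Glo was added to the same wells and luminescence read after 30 min.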
Test [2] is described as follows: qHTS assay to identify small molecule antagonists of the vitamin D receptor (VDR) signaling pathway - cell viability counter screen (AID 743225). Further: nearly all actives have a fitted effect of over 50% in size. The essentials: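 Viability counter screen run in the same wells as the beta-lactamase reporter assay: HEK 293T VDR-UAS-bla cells, 16 h compound exposure at 37C with 3 nM (final) 1-alpha,25-dihydroxyvitamin D3. CellTiter-Glo luminescence, 30 min, room temperature.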

Test [3] can be described thus: qHTS assay to identify small molecule agonists of the NFkB signaling pathway - cell viability counter screen (AID 1159515; calls by dose curve; further: series mostly up to about 61 µM; nearly all actives have a fitted effect of over 55% in size). The essentials:
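NFkB-bla ME-180 cells, 2,000/well, were plated overnight at 37 C, 5% CO2, then exposed to compounds in DMSO for 5 hr. After the bla FRET read, CellTiter-Glo was added to the same wells; luminescence was read after 30 min at room temperature.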

Test [4] can be described thus: qHTS assay to identify small molecule agonists of the endoplasmic reticulum stress response signaling pathway (AID 1159516; active means well fitted activation curve with a large enough effect in the signal ratio in the repeat runs, not every such curve was filed as active; the % refers to the signal ratio). The essentials: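 CellSensor ESRE-bla HeLa cells, carrying a beta-lactamase reporter driven by the ER stress response element, were plated overnight and exposed to compounds for 5 hr at 37 C. Reporter activity was read as FRET substrate fluorescence after 2 hr at room temperature.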

A short description of test [5]: qHTS assay to identify small molecule antagonists of the retinoid-related orphan receptor gamma (ROR-gamma) signaling pathway - cell viability counter screen (AID 1159520). Further: nearly all actives have a fitted effect of over 50% in size. The essentials:
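Tet-on ROR gamma CHO cells were given compounds for 2 hr, then doxycycline hyclate at 1 uM final, and incubated 16 hr at 37 C. Viability was measured as ATP content by CellTiter-Glo luminescence.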

In test [6] the target is Nuclear receptor ROR-gamma (Homo sapiens) (UniProt P51449). In words: qHTS assay to identify small molecule antagonists of the retinoid-related orphan receptor gamma (ROR-gamma) signaling pathway (AID 1159521; further: top concentration of the series differs between compounds; nearly all actives have a fitted effect of over 50% in size). The essentials: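 Luminescence readout (ONE-Glo, 30 min RT) after 16 h doxycycline induction; loss of signal scored as antagonism. CHO cells with TET-inducible RORγ and RORE-LUC reporter; compounds added 2 h before 1 uM final doxycycline.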

Test [7] is described as follows: qHTS assay to identify small molecule agonists of the AP-1 signaling pathway - cell viability counter screen (AID 1159525; calls by dose curve; further: nearly all actives have a fitted effect of over 55% in size). The essentials:
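AP-1-bla ME-180 cells in Opti-MEM with 0.5% dialyzed FBS, compound exposure 5 h at 37 C in 15-point titration. Viability read in the same wells as ATP content by CellTiter-Glo luminescence, normalised to tetra-n-octylammonium bromide and DMSO controls.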

The nature of test [8]: qHTS assay to identify small molecule agonists of the AP-1 signaling pathway (AID 1159526; calls by dose curve).
Test [9] can be described thus: qHTS assay to identify small molecule agonists of the RXR signaling pathway - cell viability counter screen (AID 1159529). The essentials: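 Luminescence from CellTiter-Glo (30 min, RT) measured viability in the same wells as the beta-lactamase reporter readout. Cells: GeneBLAzer RXR-alpha HEK 293T, 2% charcoal-stripped FBS. Compound exposure 16 hr, 37 C.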
Test [10] in a line: qHTS assay to identify small molecule antagonists of the retinoic acid receptor (RAR) signaling pathway (AID 1159552; further: nearly all actives have a fitted effect of over 50% in size). The essentials:
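Luminescence from a RARE luciferase reporter in C3RL4 cells served as read-out. Cells received compounds together with 1 uM final retinol and incubated 6 hr at 37 C before detection reagent was added for 30 min at room temperature.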

The target in test [11] is Retinoic acid receptor RXR-alpha (Homo sapiens) (UniProt P19793). In words: qHTS assay to identify small molecule agonists of the RXR signaling pathway (AID 1159527; calls by dose curve; further: nearly all actives have a fitted effect of over 35% in size). The essentials:
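Agonist mode; 9-cis retinoic acid positive control. HEK 293T UAS-bla reporter cells, 2% charcoal-stripped FBS, 16 hr compound exposure at 37 C/5% CO2. LiveBLAzer B/G FRET substrate 2 hr RT; ex 405, em 460/530 nm.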

A short description of test [12]: qHTS assay to identify small molecule antagonists of the retinoid acid receptor (RAR) signaling pathway - cell viability counter screen (AID 1159551). Further: nearly all actives have a fitted effect of over 35% in size. The essentials:
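C3RL4 cells were seeded overnight at 37 C, then treated with compounds plus 1 uM (final) retinol for 6 h at 37 C. Viability was read as ATP by CellTiter-Glo luminescence after 30 min at room temperature.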

Test [13] can be described thus: qHTS assay to identify small molecule antagonists of the estrogen related receptor (ERR) signaling pathway - cell viability counter screen (AID 1224818).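 Further: series mostly up to about 46 µM; viability measured after 17.5 h of compound exposure.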 The essentials: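 ERR reporter cells plated 6 h at 37 C/5% CO2, then compounds in DMSO pin-transferred and incubated 17.5 h at 37 C. Viability read as CellTiter-Fluor fluorescence after 30 min at 37 C.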
A short description of test [14]: qHTS assay to identify small molecule antagonists of the estrogen related receptor signaling pathway with the pleiotropic PPARgamma coactivator (PGC) cell viability counter screen (AID 1224822; further: series mostly up to about 46 µM). The essentials:
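PGC/ERR cells were seeded at 2,000 cells/well, rested 6 h at 37 C/5% CO2, then given compounds in DMSO by pin tool and incubated 17.5 h at 37 C. Viability came from CellTiter-Fluor fluorescence after 30 min.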

The nature of test [15]: qHTS assay to identify small molecule agonists of the retinoic acid receptor (RAR) signaling pathway (AID 1159553). Further: potency means the concentration at half of the fitted maximal effect. The essentials: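 C3RL4 cells carrying a RARE luciferase reporter were plated overnight at 37 C, then exposed to compounds in DMSO for 6 hr at 37 C and 5% CO2. Luminescence was read 30 min after luciferase reagent addition at room temperature.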
Test [16] is described as follows: qHTS assay to identify small molecule agonists of the endoplasmic reticulum stress response signaling pathway - cell viability counter screen (AID 1159517; calls by dose curve). The essentials:
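ESRE-bla HeLa cells, 1,500 per well, seeded overnight then treated with compounds for 5 hr at 37 C. After the beta-lactamase read, viability in the same wells is measured by CellTiter-Glo luminescence after 30 min at room temperature.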

Inconclusive results are not listed. Unmarked numbers belong to inactive results. Calls of active or inactive are those of the source. Unless noted, the call rests on the fitted dose curve; in most records, active means well fitted curve in the direction sought with a large enough effect in the repeat runs; inconclusive means weak or mixed curves; inactive means no such curve, though single readings can be large; an effect the other way counts as inactive or inconclusive.

Sequence of Retinoic acid receptor RXR-alpha (Homo sapiens) (P19793 whole entry, looked up): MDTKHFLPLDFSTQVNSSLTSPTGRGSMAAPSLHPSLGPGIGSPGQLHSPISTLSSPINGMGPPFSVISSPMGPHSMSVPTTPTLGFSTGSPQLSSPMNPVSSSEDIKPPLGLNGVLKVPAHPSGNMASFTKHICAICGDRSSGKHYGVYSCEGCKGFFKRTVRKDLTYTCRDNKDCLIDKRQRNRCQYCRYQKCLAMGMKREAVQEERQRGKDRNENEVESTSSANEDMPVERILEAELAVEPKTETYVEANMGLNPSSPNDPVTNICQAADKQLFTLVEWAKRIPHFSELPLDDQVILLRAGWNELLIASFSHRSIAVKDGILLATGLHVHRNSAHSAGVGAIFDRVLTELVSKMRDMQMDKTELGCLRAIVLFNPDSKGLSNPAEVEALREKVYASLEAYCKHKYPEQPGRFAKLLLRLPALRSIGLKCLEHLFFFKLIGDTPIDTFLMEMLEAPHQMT

`CCOC(=O)C(C)O` (stereo not drawn): the Potency entry in [1], in [2], in test [3], in test [4], in test [5] and in test [6] was “inactive” throughout. Further, the Potency result in test [7], in test [9] and in [10] was “inactive” throughout. In addition, the outcome in test [8] was inactive.
Take `C[C@H](CS)C(=O)N1CCC[C@H]1C(=O)O`: the Potency result in test [3], in [4], in [5], in test [6], in test [7] and in test [11] was “inactive” each time. Also, the Potency entry in [9] and in [12] was “inactive” in each case. Also, the outcome in test [8], in test [13] and in test [14] was inactive.
Turning to `Cc1ccc(Nc2c(F)cccc2Cl)c(CC(=O)O)c1`, the Potency entry in test [1], in test [2], in test [3], in [4], in test [5] and in test [6] was “inactive” throughout. Further, the Potency entry in test [7], in test [11] and in [12] was “inactive” in each case. Besides, in [8], the compound was called inactive.
On to `Cc1ccc(S(=O)(=O)NC(=O)NC2CCCCC2)cc1`, for which the Potency result in test [2], in test [3], in [4], in [5], in [6] and in [7] was “inactive” throughout. Moreover, the Potency result in [11], in [9], in test [12], in [10] and in test [15] was “inactive” each time. Also, the outcome in [8] was inactive.
`CC(C)CC(O)CC(C)C`: the Potency result in test [1], in test [2], in test [3], in test [4], in [5] and in test [6] was “inactive” in each case. Besides, the Potency result in [7], in test [11], in test [12], in [10] and in test [15] was “inactive” throughout. Besides, the outcome in test [8] was inactive.
Take `CC(C)Cc1ccc(CC(=O)O)cc1`: the Potency entry in test [2], in [3], in test [4], in test [5], in [6] and in [7] was “inactive” in each case. Further, the Potency entry in test [11], in test [9], in [12] and in [10] was “inactive” in each case.
For the compound `O=C(O)CCC(=O)c1ccc(-c2ccccc2)cc1`, the Potency entry in test [1], in test [2], in [3], in test [16], in test [5] and in test [6] was “inactive” each time. Moreover, the Potency result in test [7], in test [9] and in [10] was “inactive” in each case. The call in test [8] was inactive. The Potency in test [15] is 11.9 µM (active).
As for `C[C@@H]1[C@H](O)[C@@H](C)/C=C/C=C\C=C\C=C\C=C\C=C\C=C\[C@H](O[C@@H]2O[C@H](C)[C@@H](O)[C@H](N)[C@@H]2O)C[C@@H]2O[C@](O)(C[C@@H](O)C[C@@H](O)[C@H](O)CC[C@@H](O)C[C@@H](O)CC(=O)O[C@H]1C)C[C@H](O)[C@H]2C(=O)O` (stereo in doubt), the Potency result in test [2], in test [3], in test [4], in test [5], in test [7] and in test [11] was “inactive” each time. The Potency entry in test [12] and in test [10] was “inactive” each time.
In the case of `CCN(CC)CC(=O)Nc1c(C)cccc1C(=O)OC`, the Potency result in test [1], in [2], in test [3], in [4], in [5] and in [6] was “inactive” throughout. The Potency result in [7], in [11] and in [9] was “inactive” throughout. The compound was classed as inactive in test [8].
Turning to `CCCCCCCCCCCCCCCC(=O)OCC`, the Potency entry in [1], in test [2], in [3], in test [4], in [5] and in test [6] was “inactive” throughout. The Potency result in test [7], in test [11], in test [9], in test [12] and in test [15] was “inactive” throughout. For the same compound, the compound was classed as inactive in test [8].
In the case of `CCCCCCOC(=O)CCCCC`, the Potency result in [1], in test [3], in test [16], in [5], in [6] and in test [7] was “inactive” in each case. Moreover, the Potency result in test [11], in test [9], in test [12], in test [10] and in [15] was “inactive” throughout. Also, in test [8], the compound was called inactive.
